One may read the inhibition as the drop in the measured response relative to a control, in per cent.

In all, about 290,000 compounds went through this assay and about 3,000 (1%) were called active. The full list was thinned out, with actives kept by preference. A number with no mark means an inactive call. Cut-off read from the data, not from the text of the source: active = inhibition mostly above about 36% (no sharp cut-off); inactive = mostly below about 34%.

A short description of this assay: NOD1 signaling inhibitors, primary screen, cell-based, luminescence, uHTS (AID 1578).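 Note: HEK-293T reporter cells stimulated with the NOD1 agonist gamma-tri-DAP.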 The note with it: NOD1-driven NF-kB luciferase reporter cells, at 4 µM, active compounds read high.
For `O=C(NCc1ccco1)C(Cc1ccccc1)N1C(=O)C2C3C=CC(C3)C2C1=O` (stereo not drawn), the inhibition was 1.7%.

Regarding `N#C/C(=C(/O)COC(=O)c1cccnc1Cl)c1nc2ccccc2[nH]1`, the inhibition is -23.4%.

With `CCn1c(=O)c(C(=O)Nc2ccsc2C(=O)OC)c(O)c2ccccc21`, the inhibition is -28.8%.

For `COc1ccc2c(c1)[nH]c1c(N3CCN(Cc4ccc5c(c4)OCO5)CC3)ncnc12`, the inhibition was 86% (active).

For `CCc1cccc2c(C(=O)COC(=O)c3ccccc3)c[nH]c12`, the inhibition is -19.8%.

In the case of `O=C(c1ccccc1-c1nc(-c2ccccc2)no1)N1CCCC1`, the inhibition is -35%.

Turning to `COc1ccc2c(/C=N/NS(=O)(=O)c3ccc(C)cc3)c[nH]c2c1`, the inhibition is -6.6%.

Take `COc1ccccc1C(=O)Nc1ccccc1C(=O)N1C(C)CCCC1C` (stereo not drawn): the inhibition is -5%.

Turning to `Cc1csc(NC(=O)c2ccc(N3CCCC3=O)cc2)n1`, the inhibition is 39.5% (active).

With `O=C(O)CCCCCCC1C(=O)NC(=O)N1CCC(O)C1CCCCC1` (stereo not drawn), the inhibition is 75.2% (active).

On to `O=C(NCc1cn2ccccc2n1)c1ccco1`, for which the inhibition is 54% (active).

In the case of `CC(C)N1C/C(=C/c2ccsc2)C(=O)/C(=C/c2ccsc2)C1`, the inhibition was 80.5% (active).

As to `CS(=O)(=O)N1CCN(c2ccccc2NC(=S)NC(=O)c2ccccc2[N+](=O)[O-])CC1`, the inhibition is -7.4%.

As for `O=C(O)c1ccc(NC2=C(n3nnc4ccccc43)C(=O)c3ccccc3C2=O)cc1`, the inhibition is -3.8%.

Consider `CCOC(=O)c1cc2c(ccn2C)n1CC(=O)N1C(C)CCCC1C` (stereo not drawn), for which the inhibition is 5.8%.

Take `O=C1CN(/N=C/c2ccc([N+](=O)[O-])o2)C(=O)N1`: the inhibition was -4.5%.

For the compound `COC(=O)c1ccc(Sc2nnnn2-c2ccccc2)c([N+](=O)[O-])c1`, the inhibition was 48.6%.

For `O=C(N/N=C/c1ccccn1)c1ccccc1`, the inhibition was -39%.

Consider `CCc1ccc(NC(=O)CN(c2ccccc2)S(=O)(=O)N(C)C)cc1`, for which the inhibition was -17.6%.

Consider `COc1cc(Br)c(CC(=O)O)cc1OC`, for which the inhibition is 4%.

Regarding `Cc1nc2ncnn2c(N2CCN(C(=O)c3cccc(F)c3)CC2)c1Cc1ccccc1`, the inhibition was -1.9%.

Regarding `CCN1CCN(CC(=O)c2c[nH]c3ccc(C)cc23)CC1`, the inhibition is -10.6%.

In the case of `Cc1ccc(CC(=O)NCc2ccc(Cl)cc2)cc1`, the inhibition was -57.8%.

In the case of `CC(=O)CSc1nnc2c3ccccc3nc(C(C)(C)C)n12`, the inhibition is -19.2%.

Turning to `Cc1cc(C)nc(NC(=O)c2ccc(C)o2)n1`, the inhibition is -48.4%.

Regarding `Cc1ccc(S(=O)(=O)N(C)c2ccc(OC(=O)c3ccc(=O)[nH]c3)cc2)cc1`, the inhibition is 5.9%.

Turning to `O=C(Nc1cccc(Cl)c1)Nc1nnc(-c2ccncc2)s1`, the inhibition was 95.7% (active).

With `Fc1ccc(-n2ncc3c(SCc4cccnc4)ncnc32)cc1`, the inhibition was -6.1%.

`Cc1ccc(C2=NN(C(=O)CCl)C(c3ccco3)C2)o1` (stereo not drawn): the inhibition is -45.6%.

As to `Cc1c(C(=O)N2CCN(c3ccccc3)CC2)sc2nc3n(c(=O)c12)CCC3`, the inhibition is 0.9%.

As to `CCCCc1ccc(NC(=O)C(=O)NCCN2CCN(Cc3ccc([N+](=O)[O-])cc3)CC2)cc1`, the inhibition was 34.7% (active).

Turning to `Cc1cc(C(=O)CN2C(=O)c3ccccc3C2=O)c(C)n1Cc1cccs1`, the inhibition was 13.2%.

As to `CCOC(=O)C1CCN(S(=O)(=O)c2c(C)noc2C)CC1`, the inhibition is -15.9%.

Regarding `COc1ccc(C(=O)NC(=S)NNC(=O)[C@H]2C[C@@H]2c2ccccc2)cc1OC`, the inhibition was -2.6%.

Take `Cc1ccccc1C1C(=O)c2ccccc2C1=O`: the inhibition was -39.1%.

For `Oc1ccc(Br)cc1-c1cc(-c2ccccc2)n[nH]1`, the inhibition was -13.2%.

Take `Cc1ccc(Nc2nc(N)nc(CSc3nccn3C)n2)c(C)c1`: the inhibition is -29.9%.

Consider `COCCn1c(SCC(=O)Nc2ccc(S(N)(=O)=O)cc2)nc2ccccc21`, for which the inhibition is -3.5%.

For `CC(=O)N1[C@H](Cc2ccccc2)C=C[C@]1(C)C(=O)NCCN1CCOCC1`, the inhibition was 22.4%.

`CCCCc1nc(NCCO)c(C#N)c2c1CCCC2`: the inhibition was -8.5%.

Consider `Cc1csc2c(NC3CCN(Cc4ccccc4)CC3)ncnc12`, for which the inhibition is 5%.

Regarding `COc1ccc(C2C(C#N)=C(N)N(c3cccnc3)C3=C2C(=O)CC(C)(C)C3)cc1OC` (stereo not drawn), the inhibition is 63.5% (active).

With `COc1cc2ncnc(NCc3cccc(Cl)c3)c2cc1OC`, the inhibition was 44.2%.

As to `O=C(NCc1cccnc1)c1ccc(-c2ccc(Cl)cc2)o1`, the inhibition was -19.4%.

As for `COCCNC(=O)Cn1ccc2cc(S(=O)(=O)N3CCCCCC3)ccc21`, the inhibition is -9.2%.

`COc1cc2c3c(c1)C1(C(=O)N3C(C)(C)C=C2C)C(C#N)=C(N)Oc2cc(C)oc(=O)c21` (stereo not drawn): the inhibition was -10.4%.

`O=[N+]([O-])c1ccc(COc2ccc(-c3[nH]ncc3-c3ccc(Cl)cc3)c(O)c2)cc1`: the inhibition was 5.4%.

As to `Cc1ccc(S(=O)(=O)N2CCOC23CCN(C(=O)c2ccc(Cl)cc2Cl)CC3)cc1`, the inhibition was -26.1%.

In the case of `CCCCN(C)C1CCN(C(=S)Nc2ccc(OC)cc2)CC1`, the inhibition is -31.8%.

On to `CCOCCCNC(=O)c1ccc(N2CC3CC(C2)c2cccc(=O)n2C3)c(NC(=O)Nc2cccc(OC)c2)c1` (stereo not drawn), for which the inhibition is -1.7%.

Turning to `COCCCn1c(SCC(=O)Nc2ccc(C(C)=O)cc2)nc2ccccc2c1=O`, the inhibition was -25.3%.

Take `Cc1ccc(CN2C3CCCC2CC(NC(=O)c2ccc(F)cc2)C3)cc1` (stereo not drawn): the inhibition was -0.1%.

`OCCN1CCN(c2cc(C(F)(F)F)nc3ccccc23)CC1`: the inhibition was -6.8%.

With `CC(C)n1c(CN(C)c2ccccc2)nc2ccccc21`, the inhibition is -18.1%.

Turning to `CC(C)(C)c1ccc(Cn2c(=O)cnc3ccccc32)cc1`, the inhibition is 48.9% (active).

As for `CCOC1(OCC)C(c2ccc(Cl)cc2)C(C#N)(C#N)C1(OCC)OCC` (stereo not drawn), the inhibition is -5.8%.

With `COCCCNC(=O)CNC(=O)c1cn(-c2ccccc2OC)c(=O)c2ccccc12`, the inhibition is -30.6%.

As to `CS(=O)(=O)c1nc(-c2ccc(Br)cc2)cc(-c2ccccc2)c1C#N`, the inhibition was 40.6%.

On to `O=C(NCc1cccs1)c1cnc2ccccn2c1=O`, for which the inhibition was -8.1%.

With `COc1ccc(CN(C)C(=O)CCl)cc1`, the inhibition is 10%.

For `Cc1cccc(-c2nc(CS(=O)CC(=O)NC(C)CCc3ccccc3)c(C)o2)c1` (stereo not drawn), the inhibition was 20.6%.

For `O=c1ccc(Cc2ccc(Cl)cc2)n[nH]1`, the inhibition is -29.8%.

For the compound `S=c1nc(-c2ccccc2)[nH]c2ccccc12`, the inhibition was -26.9%.

The values are drawn from PubChem BioAssay AID1578 (Sanford-Burnham Center for Chemical Genomics, 2009).
